Results filed as inconclusive are left out. Calls of active or inactive are those of the source. How the source made its calls, unless noted: active means hit-call score of the fitted dose curve at least 0.9, where 1 is the maximum; inconclusive means response in the unintended direction; inactive means score below 0.9.

For assay [1], the target named is human Peroxisome Proliferator-activated Receptor alpha (PPARa), PPARA (gene 5465) (UniProt Q07869). Description: ATG_PPARa_TRANS: Attagene TRANS-FACTORIAL HepG2 Assay for human Peroxisome Proliferator-activated Receptor alpha (PPARa) (AID 2283001). The essentials:
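Measures transcriptional activity of an exogenous chimeric PPARa-Gal4 protein in transiently transfected HepG2 cells after 24 h dosing. Reporter mRNA quantified via RT-PCR and capillary electrophoresis; DMSO served as negative control.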

Assay [2] addresses human Peroxisome Proliferator-activated Receptor delta (PPARd), PPARD (gene 5467) (UniProt Q03181). The experiment in a line: ATG_PPARd_TRANS: Attagene TRANS-FACTORIAL HepG2 Assay for human Peroxisome Proliferator-activated Receptor delta (PPARd) (AID 2283002). The gist of the method:
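HepG2 cells transiently transfected with GAL4-UAS multiplexed reporter units driven by exogenous chimeric NR-GAL4 proteins; 24 h compound exposure. Reporter mRNA measured by RT-PCR, 6-FAM primer extension, HpaI digestion and capillary electrophoresis; gain of signal fitted relative to DMSO.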

Assay [3] concerns the target Retinoic acid receptor alpha (Homo sapiens) (UniProt P10276). The experiment in a line: ATG_RARa_TRANS: Attagene TRANS-FACTORIAL HepG2 Assay for human Retinoic Acid Receptor alpha (RARa) (AID 2283005). The gist of the method:
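HepG2 transiently transfected with multiplex GAL4-UAS reporter units including a human RARa–GAL4 chimera; 24 h compound exposure. Reporter mRNA quantified by RT-PCR, 6-FAM labeling and capillary electrophoresis; gain of signal versus DMSO.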

Assay [4] addresses Peroxisome proliferator-activated receptor gamma (Homo sapiens) (UniProt P37231). Description: ATG_PPARg_TRANS: Attagene TRANS-FACTORIAL HepG2 Assay for human Peroxisome Proliferator-activated Receptor-gamma (PPARg) (AID 2283007). The essentials:
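Liver-derived HepG2 cells expressing an exogenous NR-Gal4 chimera alongside GAL4-UAS reporter genes; 24 h exposure. Fluorescence of reporter RT-PCR products, separated by capillary electrophoresis, gives mRNA induction relative to DMSO.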

The target in assay [5] is Nuclear receptor subfamily 1 group I member 2 (Homo sapiens) (UniProt O75469). The experiment in a line: ATG_PXR_TRANS: Attagene TRANS-FACTORIAL HepG2 Assay for human Pregnane X Receptor (PXR) (AID 2283008). The gist of the method: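 Measures mRNA induction of a GAL4-UAS-driven reporter in human HepG2 cells transiently expressing PXR fused to Gal4, following 24 h treatment. DMSO served as negative control and baseline.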

The target in assay [6] is human Retinoic Acid Receptor gamma (RARg), RARG (gene 5916) (UniProt P13631). Description: ATG_RARg_TRANS: Attagene TRANS-FACTORIAL HepG2 Assay for human Retinoic Acid Receptor gamma (RARg) (AID 2283009).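 On AC50: AC50 is for reporter induction above DMSO meaning RARg activation.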 The gist of the method: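 HepG2, RARg-GAL4 TRANS system, 24 h exposure; reporter mRNA by RT-PCR + CE fluorescence; increase over DMSO.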
For assay [7], the target named is human RAR-related Orphan Receptor beta (RORb), RORB (gene 6096) (UniProt Q92753). The experiment in a line: ATG_RORb_TRANS: Attagene TRANS-FACTORIAL HepG2 Assay for human RAR-related Orphan Receptor beta (RORb) (AID 2283010). The gist of the method:
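In this TRANS-format test, human HepG2 cells express chimeric NR-Gal4 fusion proteins driving GAL4-UAS reporters. After 24 h dosing, reporter transcripts are measured by fluorescent RT-PCR/capillary electrophoresis, with DMSO as negative control.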

Assay [8] concerns the target Retinoic acid receptor RXR-alpha (Homo sapiens) (UniProt P19793). The experiment in a line: ATG_RXRa_TRANS: Attagene TRANS-FACTORIAL HepG2 Assay for human Retinoid X Receptor alpha (RXRa) (AID 2283012). The gist of the method:
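Cells (HepG2) carried transiently transfected GAL4-responsive reporter units. Following a 24 h chemical incubation, reporter mRNA induction was read via RT-PCR fragment analysis; DMSO served as negative control and baseline.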

Assay [9] concerns the target human Thyroid Receptor alpha (THRa1), THRA (gene 7067) (UniProt P10827). Description: ATG_THRa1_TRANS: Attagene TRANS-FACTORIAL HepG2 Assay for human Thyroid Receptor alpha (THRa1) (AID 2283014). The essentials:
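First, HepG2 cells receive multiple GAL4-UAS reporter units and the chimeric receptor. They are then dosed for 24 h, after which RNA is reverse-transcribed, amplified, labelled, HpaI-cut and sized by capillary electrophoresis; gain relative to DMSO is scored.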

A short description of assay [10]: BSK_4H_Eotaxin3: BioMAP Diversity Plus: 4H Assay for Eotaxin 3 Biomarker Activity (AID 2283000; active means hit-call score of the fitted dose curve at least 0.9, where 1 is the maximum; inactive means score below 0.9;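 on outcome: CCL26 protein level quantified by ELISA in parallel with SRB cytotoxicity check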). As to conditions: primary human endothelial cells (HUVEC); actives raise or lower the signal. The gist of the method: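 Endothelial primary cells (human umbilical vein) exposed to compound for 24 h. ELISA detection of Eotaxin-3.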
Read-out in assay [11]: Intercellular Adhesion Molecule 1 (ICAM1), ICAM1 (gene 3383)
Description: BSK_3C_ICAM1: BioMAP Diversity Plus: 3C Assay for Intercellular Adhesion Molecule 1 (ICAM1) Biomarker Activity (AID 2283003; active means hit-call score of the fitted dose curve at least 0.9, where 1 is the maximum; inactive means score below 0.9). The note with it: primary human endothelial cells (HUVEC); actives raise or lower the signal. The essentials:
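Human vascular endothelial primary cells, 3C conditions, 24 h treatment. ICAM-1 by ELISA.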

Assay [12] concerns the target human Retinoic Acid Receptor beta (RARb), RARB (gene 5915) (UniProt P10826). The experiment in a line: ATG_RARb_TRANS: Attagene TRANS-FACTORIAL HepG2 Assay for human Retinoic Acid Receptor beta (AID 2283004). The essentials:
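HepG2, transient MRTU transfection, NR–Gal4 chimera, 24 h treatment; RT-PCR plus CE fluorescence detection of reporter mRNA; gain of signal vs DMSO.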

Assay [13] in a line: BSK_3C_Proliferation: Cell Proliferation Assessment in the BioMAP Diversity Plus: 3C Assay (AID 2283006; active means hit-call score of the fitted dose curve at least 0.9, where 1 is the maximum; inactive means score below 0.9;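 further: potency may reflect either rise or fall in cell number versus DMSO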). The note with it: primary human endothelial cells (HUVEC). The gist of the method:
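Proliferation of human vascular endothelial primary cells after 48 h dosing, quantified as SRB-stained protein at 560 nm relative to DMSO.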

Assay [14] concerns the target human RAR-related Orphan Receptor gamma (RORg), RORC (gene 6097) (UniProt P51449). The experiment in a line: ATG_RORg_TRANS: Attagene TRANS-FACTORIAL HepG2 Assay for human RAR-related Orphan Receptor gamma (RORg) (AID 2283011). The gist of the method: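 Activity is scored as increase in GAL4-UAS reporter mRNA over DMSO, detected by fluorescent RT-PCR and capillary electrophoresis in HepG2 cells transiently expressing a RORg-Gal4 chimera, 24 h after dosing.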

Assay [15] addresses human Retinoid X Receptor beta (RXRb), RXRB (gene 6257) (UniProt P28702). The experiment in a line: ATG_RXRb_TRANS: Attagene TRANS-FACTORIAL HepG2 Assay for human Retinoid X Receptor beta (RXRb) (AID 2283013). The essentials: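 Multiplexed TRANS reporter assay in HepG2; 24 h dosing; reporter mRNA by RT-PCR/CE fluorescence; gain-of-signal relative to DMSO.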
Read-out in assay [16]: E-selectin (Homo sapiens) (UniProt P16581)
The experiment in a line: BSK_3C_Eselectin: BioMAP Diversity Plus: 3C Assay for Eselectin Biomarker Activity (AID 2283015; active means hit-call score of the fitted dose curve at least 0.9, where 1 is the maximum; inactive means score below 0.9;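 on outcome: cell surface E-selectin protein quantified by ELISA 24 h after dosing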). The note with it: primary human endothelial cells (HUVEC); actives raise or lower the signal. The essentials:
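Human vascular endothelium from umbilical vein is exposed to test chemicals for 24 h. E-selectin levels are read by ELISA and compared with DMSO controls.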

Read-out in assay [17]: Interleukin-1 alpha (IL1a), IL1A (gene 3552)
The experiment in a line: BSK_BE3C_IL1a: BioMAP Diversity Plus: BE3C Assay for Interleukin-1 alpha (IL1a) Biomarker Activity (AID 2283016; active means hit-call score of the fitted dose curve at least 0.9, where 1 is the maximum; inactive means score below 0.9). The note with it: primary human bronchial epithelial cells; actives raise or lower the signal. The essentials: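 Cultures of primary human bronchial epithelial cells receive test chemical. After 24 h, IL-1a is quantified by ELISA, while parallel wells are fixed in TCA and SRB-stained for total protein. Changes in either direction are fitted relative to DMSO.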

Read-out in assay [18]: Monocyte Chemoattractant Protein-1 (MCP1), CCL2 (gene 6347)
The experiment in a line: BSK_3C_MCP1: BioMAP Diversity Plus: 3C Assay for Monocyte Chemoattractant Protein-1 (MCP1) Biomarker Activity (AID 2283017; active means hit-call score of the fitted dose curve at least 0.9, where 1 is the maximum; inactive means score below 0.9). As to conditions: primary human endothelial cells (HUVEC); actives raise or lower the signal. The essentials: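 Endothelial cells from human umbilical vein are dosed with chemical, cultured 24 h, then assayed for MCP-1 by ELISA; both increases and decreases are modelled against DMSO controls.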

Read-out in assay [19]: Monocyte Chemoattractant Protein-1 (MCP1), CCL2 (gene 6347)
Description: BSK_4H_MCP1: BioMAP Diversity Plus: 4H Assay for Monocyte Chemoattractant Protein-1 (MCP1) Biomarker Activity (AID 2283018; active means hit-call score of the fitted dose curve at least 0.9, where 1 is the maximum; inactive means score below 0.9). As to conditions: primary human endothelial cells (HUVEC); actives raise or lower the signal. The gist of the method:
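Readout: MCP-1 ELISA on compound-treated HUVEC, sampled 24 h post-dosing. Baseline and negative control DMSO; bidirectional fit. Overt toxicity checked alongside by sulforhodamine B protein staining at time of biomarker measurement.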

Read-out in assay [20]: Human Leukocyte Antigen - DR isotype (HLADR), HLA-DRA (gene 3122)
The experiment in a line: BSK_3C_HLADR: BioMAP Diversity Plus: 3C Assay for Human Leukocyte Antigen - DR isotype (HLADR) Biomarker Activity (AID 2283019; active means hit-call score of the fitted dose curve at least 0.9, where 1 is the maximum; inactive means score below 0.9;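 on outcome: ELISA of cell-surface HLA-DR on HUVEC 24 h after dosing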). The note with it: primary human endothelial cells (HUVEC); actives raise or lower the signal. The essentials: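 Endothelial cells from human umbilical vein are treated with test chemical; after 24 h, HLA-DR levels are measured by ELISA. Data are fitted in both directions using DMSO as the baseline.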

Chain of E-selectin (Homo sapiens) (P16581 whole entry, looked up): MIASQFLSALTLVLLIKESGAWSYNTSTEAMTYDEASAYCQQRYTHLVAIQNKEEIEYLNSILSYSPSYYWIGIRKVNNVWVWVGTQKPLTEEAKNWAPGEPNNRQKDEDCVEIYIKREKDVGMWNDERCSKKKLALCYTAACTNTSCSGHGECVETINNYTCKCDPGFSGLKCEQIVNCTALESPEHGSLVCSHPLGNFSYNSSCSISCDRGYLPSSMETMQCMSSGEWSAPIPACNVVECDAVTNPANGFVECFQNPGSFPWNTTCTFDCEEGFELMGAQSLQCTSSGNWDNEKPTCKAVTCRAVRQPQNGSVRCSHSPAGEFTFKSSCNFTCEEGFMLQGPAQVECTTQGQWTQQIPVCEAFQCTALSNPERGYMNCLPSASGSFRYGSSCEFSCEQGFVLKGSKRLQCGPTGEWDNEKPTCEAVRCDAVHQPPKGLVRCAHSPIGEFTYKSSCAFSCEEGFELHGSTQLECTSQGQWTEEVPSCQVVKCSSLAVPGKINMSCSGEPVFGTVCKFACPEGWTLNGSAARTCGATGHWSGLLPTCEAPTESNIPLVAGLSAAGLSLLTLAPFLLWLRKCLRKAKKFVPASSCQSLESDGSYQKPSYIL
Chain of Retinoic acid receptor alpha (Homo sapiens) (P10276 whole entry, looked up, the tested form may be a part): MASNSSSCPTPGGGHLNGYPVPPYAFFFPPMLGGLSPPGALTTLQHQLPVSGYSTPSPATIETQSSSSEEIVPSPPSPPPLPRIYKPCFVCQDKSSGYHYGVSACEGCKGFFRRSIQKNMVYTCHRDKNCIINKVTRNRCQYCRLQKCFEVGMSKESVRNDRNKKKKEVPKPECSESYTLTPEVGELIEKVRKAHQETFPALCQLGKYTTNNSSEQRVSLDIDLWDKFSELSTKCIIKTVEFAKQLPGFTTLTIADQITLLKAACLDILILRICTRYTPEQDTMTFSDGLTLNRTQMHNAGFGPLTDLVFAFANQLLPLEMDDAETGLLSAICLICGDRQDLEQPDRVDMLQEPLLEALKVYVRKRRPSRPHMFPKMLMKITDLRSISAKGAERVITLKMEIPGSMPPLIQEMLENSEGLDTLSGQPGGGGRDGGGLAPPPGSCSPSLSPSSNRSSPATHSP
Chain of human Retinoid X Receptor beta (RXRb), RXRB (gene 6257) (P28702 whole entry, looked up): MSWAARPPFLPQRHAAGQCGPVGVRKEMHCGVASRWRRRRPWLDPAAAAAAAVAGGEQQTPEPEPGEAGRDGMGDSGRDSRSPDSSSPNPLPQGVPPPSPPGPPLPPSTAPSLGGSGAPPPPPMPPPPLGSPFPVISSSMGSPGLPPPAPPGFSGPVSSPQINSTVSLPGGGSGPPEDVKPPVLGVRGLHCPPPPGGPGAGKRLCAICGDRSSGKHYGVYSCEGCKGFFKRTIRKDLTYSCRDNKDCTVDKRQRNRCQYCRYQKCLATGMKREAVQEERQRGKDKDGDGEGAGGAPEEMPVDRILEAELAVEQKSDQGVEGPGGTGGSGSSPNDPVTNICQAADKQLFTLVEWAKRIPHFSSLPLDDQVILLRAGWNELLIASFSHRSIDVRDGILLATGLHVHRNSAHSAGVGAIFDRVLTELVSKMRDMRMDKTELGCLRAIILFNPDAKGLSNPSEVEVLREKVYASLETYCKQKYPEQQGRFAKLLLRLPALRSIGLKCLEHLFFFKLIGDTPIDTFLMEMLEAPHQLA
Chain of Peroxisome proliferator-activated receptor gamma (Homo sapiens) (P37231 whole entry, looked up, the tested form may be a part): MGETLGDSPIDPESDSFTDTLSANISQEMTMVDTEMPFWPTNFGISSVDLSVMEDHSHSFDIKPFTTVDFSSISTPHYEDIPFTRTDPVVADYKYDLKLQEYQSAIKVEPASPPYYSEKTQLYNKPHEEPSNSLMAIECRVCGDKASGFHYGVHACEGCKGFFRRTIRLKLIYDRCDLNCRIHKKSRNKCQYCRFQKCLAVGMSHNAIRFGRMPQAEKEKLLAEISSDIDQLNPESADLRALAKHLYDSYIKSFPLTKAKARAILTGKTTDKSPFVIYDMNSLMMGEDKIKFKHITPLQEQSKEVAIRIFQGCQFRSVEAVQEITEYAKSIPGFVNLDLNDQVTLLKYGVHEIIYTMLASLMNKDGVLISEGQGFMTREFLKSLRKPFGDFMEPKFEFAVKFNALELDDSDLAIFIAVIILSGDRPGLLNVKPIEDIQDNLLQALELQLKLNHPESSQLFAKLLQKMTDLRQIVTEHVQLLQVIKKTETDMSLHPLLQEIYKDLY
Chain of human Thyroid Receptor alpha (THRa1), THRA (gene 7067) (P10827 whole entry, looked up, the tested form may be a part): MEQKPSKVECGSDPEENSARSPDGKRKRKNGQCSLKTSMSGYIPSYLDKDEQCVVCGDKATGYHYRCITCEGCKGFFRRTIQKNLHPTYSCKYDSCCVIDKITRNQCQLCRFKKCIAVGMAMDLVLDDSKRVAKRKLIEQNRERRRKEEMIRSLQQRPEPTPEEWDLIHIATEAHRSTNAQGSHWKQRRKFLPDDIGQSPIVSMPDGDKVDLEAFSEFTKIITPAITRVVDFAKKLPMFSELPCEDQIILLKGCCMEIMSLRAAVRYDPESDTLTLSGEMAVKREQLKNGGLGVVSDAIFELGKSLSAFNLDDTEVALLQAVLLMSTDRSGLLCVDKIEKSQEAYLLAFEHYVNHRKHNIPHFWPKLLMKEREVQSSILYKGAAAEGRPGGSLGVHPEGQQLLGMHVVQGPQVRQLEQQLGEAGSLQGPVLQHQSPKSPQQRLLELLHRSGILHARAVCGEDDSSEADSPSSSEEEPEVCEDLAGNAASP
Chain of Retinoic acid receptor RXR-alpha (Homo sapiens) (P19793 whole entry, looked up, the tested form may be a part): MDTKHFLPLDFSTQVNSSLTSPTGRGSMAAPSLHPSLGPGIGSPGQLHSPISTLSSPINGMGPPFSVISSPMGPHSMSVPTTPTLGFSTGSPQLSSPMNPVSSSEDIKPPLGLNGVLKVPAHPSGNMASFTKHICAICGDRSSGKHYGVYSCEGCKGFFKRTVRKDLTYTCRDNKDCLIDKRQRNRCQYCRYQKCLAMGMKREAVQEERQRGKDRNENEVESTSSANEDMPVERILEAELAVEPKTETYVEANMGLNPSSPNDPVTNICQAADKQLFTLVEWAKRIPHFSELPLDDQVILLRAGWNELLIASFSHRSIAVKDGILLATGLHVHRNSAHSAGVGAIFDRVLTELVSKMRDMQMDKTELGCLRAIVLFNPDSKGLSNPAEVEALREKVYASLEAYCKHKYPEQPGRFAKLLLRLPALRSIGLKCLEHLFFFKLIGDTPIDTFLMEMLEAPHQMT
Chain of human RAR-related Orphan Receptor beta (RORb), RORB (gene 6096) (Q92753 whole entry, looked up, the tested form may be a part): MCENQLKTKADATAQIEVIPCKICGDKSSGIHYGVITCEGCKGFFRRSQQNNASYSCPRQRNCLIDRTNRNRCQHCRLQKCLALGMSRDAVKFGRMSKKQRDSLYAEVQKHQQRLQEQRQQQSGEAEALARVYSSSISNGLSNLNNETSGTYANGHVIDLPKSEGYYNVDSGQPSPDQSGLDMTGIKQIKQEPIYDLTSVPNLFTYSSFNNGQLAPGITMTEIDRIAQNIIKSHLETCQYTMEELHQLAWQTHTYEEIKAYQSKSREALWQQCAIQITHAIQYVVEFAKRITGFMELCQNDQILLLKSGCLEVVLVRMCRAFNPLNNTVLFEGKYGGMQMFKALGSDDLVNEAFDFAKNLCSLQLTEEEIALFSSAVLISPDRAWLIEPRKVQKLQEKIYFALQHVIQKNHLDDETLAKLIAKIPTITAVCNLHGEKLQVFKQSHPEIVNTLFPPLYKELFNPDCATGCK
Chain of human RAR-related Orphan Receptor gamma (RORg), RORC (gene 6097) (P51449 whole entry, looked up, the tested form may be a part): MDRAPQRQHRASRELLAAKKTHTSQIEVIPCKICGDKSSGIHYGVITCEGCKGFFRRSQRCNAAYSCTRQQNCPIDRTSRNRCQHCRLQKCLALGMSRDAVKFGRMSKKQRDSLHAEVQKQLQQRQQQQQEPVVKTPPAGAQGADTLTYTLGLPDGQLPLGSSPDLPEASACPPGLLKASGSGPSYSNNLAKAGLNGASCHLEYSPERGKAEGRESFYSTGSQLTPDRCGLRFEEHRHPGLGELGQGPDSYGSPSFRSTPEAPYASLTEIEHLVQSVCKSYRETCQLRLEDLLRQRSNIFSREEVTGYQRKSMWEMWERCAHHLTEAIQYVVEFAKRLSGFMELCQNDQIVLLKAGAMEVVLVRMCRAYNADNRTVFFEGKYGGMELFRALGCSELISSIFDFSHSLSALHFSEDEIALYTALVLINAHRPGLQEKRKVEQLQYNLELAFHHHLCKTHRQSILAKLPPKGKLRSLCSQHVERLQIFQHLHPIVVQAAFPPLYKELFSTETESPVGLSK
Chain of human Peroxisome Proliferator-activated Receptor delta (PPARd), PPARD (gene 5467) (Q03181 whole entry, looked up, the tested form may be a part): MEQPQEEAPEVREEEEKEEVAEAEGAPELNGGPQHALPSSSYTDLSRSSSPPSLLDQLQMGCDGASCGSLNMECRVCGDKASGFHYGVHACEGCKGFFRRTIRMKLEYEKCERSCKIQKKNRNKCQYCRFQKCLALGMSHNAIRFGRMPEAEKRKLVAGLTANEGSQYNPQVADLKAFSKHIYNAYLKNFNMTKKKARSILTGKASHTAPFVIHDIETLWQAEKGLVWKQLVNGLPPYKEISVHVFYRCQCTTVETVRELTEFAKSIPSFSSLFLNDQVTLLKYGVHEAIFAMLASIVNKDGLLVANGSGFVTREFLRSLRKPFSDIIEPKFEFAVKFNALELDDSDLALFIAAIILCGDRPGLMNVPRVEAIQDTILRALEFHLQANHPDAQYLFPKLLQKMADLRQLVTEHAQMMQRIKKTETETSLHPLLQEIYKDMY
Chain of Nuclear receptor subfamily 1 group I member 2 (Homo sapiens) (O75469 whole entry, looked up, the tested form may be a part): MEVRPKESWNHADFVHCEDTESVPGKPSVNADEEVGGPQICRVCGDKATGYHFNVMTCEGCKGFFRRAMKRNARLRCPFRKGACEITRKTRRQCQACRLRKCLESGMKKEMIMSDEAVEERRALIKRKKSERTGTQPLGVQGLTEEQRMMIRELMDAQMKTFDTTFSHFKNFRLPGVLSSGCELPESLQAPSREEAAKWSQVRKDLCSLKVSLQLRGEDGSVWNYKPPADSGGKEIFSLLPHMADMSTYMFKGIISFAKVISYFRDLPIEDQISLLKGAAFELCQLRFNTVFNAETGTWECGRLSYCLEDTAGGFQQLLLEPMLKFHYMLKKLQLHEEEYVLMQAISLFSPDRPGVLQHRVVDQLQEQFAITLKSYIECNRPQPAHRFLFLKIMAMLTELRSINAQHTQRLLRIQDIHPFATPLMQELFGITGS

Consider `CCCCCCCCCCCC[N+](C)(C)CCCCCCCCCCCC`, for which the call in [1], in assay [2], in assay [3], in [4], in [5] and in [7] was inactive. Also, the compound was called inactive in [8] and in assay [9]. Moreover, in assay [6], the concentration at half-maximal activity (AC50) was 27.3 µM (active).
For `OCCN1CN(CCO)CN(CCO)C1`, the AC50 in [10] was 30.2 µM (active); in assay [11], 29.4 µM (active); in assay [13], 24.2 µM (active); in [16], 34.1 µM (active); in [17], 4.12 µM (active); in [18], 31.1 µM (active). The values for the AC50 in assay [19] and in assay [20] were 35.5 µM (active) and 28 µM (active), respectively. Further, the compound was called inactive in assay [12], in [3], in assay [4], in assay [6], in [7] and in assay [14]. For the same compound, the call in [8], in assay [15] and in assay [9] was inactive.
Turning to `O=C(CCCN1CCC(O)(c2ccc(Cl)cc2)CC1)c1ccc(F)cc1`, the result in [10], in assay [11], in assay [15], in assay [9], in assay [16] and in assay [17] was inactive. Besides, the outcome in [18], in assay [19] and in [20] was inactive. In addition, in [13], the concentration at half-maximal activity (AC50) is 7.3 µM (active).
Take `CCC(=O)O`: the result in assay [1], in [2], in [3], in assay [4], in [5] and in [14] was inactive. Further, the outcome in assay [8] and in assay [15] was inactive.
In the case of `CCCCCc1ccc(O)cc1`, the AC50 in [10] was 14.5 µM (active); in assay [11], 15.9 µM (active); in assay [13], 10.5 µM (active); in assay [4], 41.4 µM (active); in [5] it was 20.7 µM (active); in assay [15], 33.4 µM (active). The AC50 is 13.5 µM (active) in assay [16]; 23.8 µM (active) in assay [17]; 20 µM (active) in [18]; 9.34 µM (active) in assay [19]; 11.6 µM (active) in assay [20]. The result in [12], in assay [7], in assay [14], in assay [8] and in assay [9] was inactive.

In general, AC50 refers to the concentration at which the activity in the assay is half-maximal.

Source of the values: PubChem BioAssay (EPA / NIEHS).
